Only some compounds are listed: those with a hit (about 32% of all), similar ones and a draw of the others.
CYP2C9 inhib: inhibitors of human CYP2C9 | P11712 | CYP2C9 Supersomes, luciferin-H conversion, luminescence | inhibition, % at 5 µM | actives 20% (n = 96,000) | AID 777;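 active = blocking of liver enzyme CYP2C9 beyond about 50% at 5 µM, limit read from the data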
Target sequence (P11712 whole entry, looked up): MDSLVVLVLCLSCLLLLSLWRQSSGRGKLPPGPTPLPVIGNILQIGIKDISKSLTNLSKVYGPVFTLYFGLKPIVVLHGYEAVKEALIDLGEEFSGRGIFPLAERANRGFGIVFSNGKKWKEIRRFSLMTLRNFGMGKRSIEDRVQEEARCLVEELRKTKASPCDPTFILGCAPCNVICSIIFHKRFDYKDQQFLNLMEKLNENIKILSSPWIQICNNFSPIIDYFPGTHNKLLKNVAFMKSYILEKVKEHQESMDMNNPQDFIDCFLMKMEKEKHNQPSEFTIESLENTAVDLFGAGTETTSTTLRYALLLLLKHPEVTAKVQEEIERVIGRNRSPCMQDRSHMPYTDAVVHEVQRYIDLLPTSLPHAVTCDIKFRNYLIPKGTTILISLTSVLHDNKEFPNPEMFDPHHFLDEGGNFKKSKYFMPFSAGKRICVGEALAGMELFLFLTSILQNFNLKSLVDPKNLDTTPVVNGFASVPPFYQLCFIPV
CYP2C19 inhib: blocks human cytochrome P450 2C19; P33261; actives 21% (n = 96,000); CYP2C19 Supersomes, luciferin-H EGE luminescence, 30 min; inhibition, % at 5 µM; AID 778;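 active = CYP2C19 inhibition above a set limit at 5 µM in the primary screen, cut at about 50% in these data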;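 note: plate controls were negative control wells for no effect and 2.5 mM tranylcypromine positive control for full effect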
CYP2C19 activ: increases human CYP2C19 enzyme activity | recombinant CYP2C19, luciferin-H EGE luminescence; active compounds read high; 0 = fully inhibited enzyme, 1 = untreated enzyme | 96,000 tested, under 10 active | activation factor at 5 µM;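 active = activation factor of at least 2 at 5 µM in the primary screen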;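 note: 0 = wells with 2.5 mM tranylcypromine and 1 = vehicle-only wells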
PostGolgi ctrl: yeast control strain growth, post-Golgi counter-screen; AID 738; efflux-deficient yeast background strain, growth absorbance A615, 16 h; inhibition, % at 10 µM; actives 5% (n = 98,000)
PostGolgi yeast: growth inhibition of a yeast mutant, post-Golgi transport screen. AID 739. actives 0.9% (n = 98,000). post-Golgi transport phenotypic cell assay. inhibition, % at 10 µM;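 note: yeast cells grown in 1536-well plates; yeast grown about 18 h at 30C before absorbance read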
CYP2C9 act: CYP2C9 (human) activation; P11712; recombinant CYP2C9, luciferin-H conversion, luminescence; active compounds read high; factor 1 = untreated enzyme, 0 = blocked; activation factor at 5 µM; actives 1.4% (n = 96,000); AID 1024;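 active = activation factor of 2 or more for CYP2C9 at a 5 µM dose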;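 note: 0 = sulfaphenazole-blocked wells and 1 = vehicle-only wells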
The depositor's hits bear a star; x = no result given. Cut-off read from the data, not from the text of the source, unless noted: active = inhibition above about 30%; inactive = the rest.

SMILES	CYP2C9 inhib	CYP2C19 inhib	CYP2C19 activ	PostGolgi ctrl	PostGolgi yeast	CYP2C9 act
O=C(Nc1ccccc1C(=O)NCc1ccco1)c1ccccc1	74*	54*	0.5	6	10	0.3
Cc1nc2ccc(S(=O)(=O)NC(C(=O)Nc3nccs3)C(C)C)cc2s1 (centres undefined)	13	11	0.9	7	3	0.9
CCC(CC)C1C(C#N)=C(N)Oc2n[nH]c(C)c21 (centres undefined)	57*	82*	0.2	3	-1	0.4
CS(=O)(=O)N1CCCC(C(=O)NCCN2CCC(Cc3ccccc3)CC2)C1 (centres undefined)	-7	64*	0.4	10	-6	1.1
CCCCNc1c2c3c(cccc3n(C)c1=O)C(=O)c1ccccc1-2	x	x	x	58*	2	x
Fc1ccc(-c2nnc(CN3CCN(c4ncc(C(F)(F)F)cc4Cl)CC3)o2)cc1	18	16	0.8	6	0	0.8
Cc1ccc2nc(NC(=O)C3CCCN(S(=O)(=O)c4cccnc4)C3)sc2c1 (centres undefined)	13	-14	1.1	4	4	0.9
Cc1cccc(-c2noc(CN(C(=O)c3ccc4c(c3)OCO4)C(C)C)n2)c1	37	6	0.9	3	6	0.6
CCCn1c2c(c(O)c(C(=O)Nc3ccccn3)c1=O)CCCC2	-12	-16	1.2	x	x	1.1
O=C(ON=C1CCN(c2ccc([N+](=O)[O-])cc2)CC1)c1ccccc1	5	-6	1.1	16	8	1
Cc1ccccc1Nc1nc(CSc2nnc(-c3ccoc3C)n2C)cs1	88*	86*	0.1	-1	1	0.1
COC(=O)C1=C(C(=O)OC)SC(=C2C(=S)C(C)(C)N(C(=O)C(C)C)c3ccccc32)S1	95*	40	0.6	8	-2	0.1
Cc1c(C(=O)Nc2ccncc2)oc2c1C(=O)CC(C)(C)C2	94*	99*	0	10	5	0.1
Cc1cc(C)cc(OCC(=O)Nc2ccccc2C(=O)NCc2ccco2)c1	80*	91*	0.1	8	-2	0.2
COc1cc(-n2ccnc2SC)c(Cl)cc1Cl	4	54*	0.5	-1	2	1
COC(=O)C1=C(C)N(C)C(=O)NC1c1cc(Cl)c(O)c(OC)c1 (centres undefined)	56*	36	0.6	2	6	0.4
CC1CCC(NC(=O)C2CCN(C(=O)NC3CCCCC3)CC2)CC1 (centres undefined)	-18	-17	1.2	3	17	1.2
N#Cc1nc(COc2ccc(F)cc2)oc1N1CCN(Cc2ccccc2)CC1	93*	73*	0.3	27	-7	0.1
COCCCn1c(-c2ccc(Cl)cc2)n[nH]c1=S	35	77*	0.2	9	6	0.7
O=C(NCc1ccco1)c1cccc(NC(=O)c2ccco2)c1	82*	30	0.7	0	-6	0.2
COC(=O)c1cc2oc(C)cc2n1CC(=O)N1CCCc2ccccc21	68*	67*	0.3	22	-8	0.3
COc1cccc(CNC(=O)CCn2c(=O)oc3ccccc32)c1	-21	58*	0.4	-7	-8	1.2
COc1ccc(CCN(Cc2cccs2)S(=O)(=O)c2ccc(-n3cnnn3)c(OC)c2)cc1OC	55*	50*	0.5	-4	25	0.4
CCOC(=O)C(C)CC(C)C(=O)N1CCOCCOCCN(C(=O)C(C)CC(C)C(=O)OCC)CCOCC1 (centres undefined)	8	10	0.9	6	7	0.9
CC(=O)N1CCc2cc(S(=O)(=O)N3c4ccccc4CC3C)ccc21 (centres undefined)	30	14	0.9	8	0	0.7
SMILES	CYP2C9 inhib	CYP2C19 inhib	CYP2C19 activ	PostGolgi ctrl	PostGolgi yeast	CYP2C9 act
CC1(C)CC(=O)C=C(NCCN2CCN(C(=O)Nc3ccc(Cl)cc3)CC2)C1	-9	7	0.9	-2	-6	1.1
CCC(C)(C)NCC(=O)Nc1ccc(OC(F)(F)F)cc1	5	42	0.6	-4	15	1
COc1cc2c(C(=O)N3CCN(Cc4ccc5c(c4)OCO5)CC3)cn(C)c(=O)c2cc1OC	3	11	0.9	8	20	1
COc1ccc(S(=O)(=O)N(C)c2ccc(OCC(=O)Nc3cc(C)on3)cc2)cc1	40	44	0.6	6	-1	0.6
COc1ccccc1C1/C(=C(/O)c2ccccc2)C(=O)C(=O)N1CC(C)C (centres undefined)	59*	-10	1.1	5	9	0.4
COCc1cc(=O)n2[nH]c(C(F)(F)F)nc2n1	-5	-4	1	3	-3	1.1
CN=C(Nc1ccccc1OC)SC1CC(=O)N(c2ccc(C(=O)OC)cc2)C1=O (centres undefined)	23	44	0.6	3	5	0.8
COc1ccc(-c2nc(CSCC(=O)N3CCc4ccccc4C3)c(C)o2)cc1OC	16	16	0.8	21	6	0.8
CCn1c(SCC(=O)NC2CCCCC2)nnc1-c1cccs1	20	18	0.8	14	-5	0.8
COc1ccc(NC(=O)CCNC(=O)Cn2cnc3ccccc3c2=O)c(OC)c1	20	0	1	0	6	0.8
O=C(Nc1ccccc1)c1ccc(S(=O)(=O)N2CCOCC2)cc1	13	7	0.9	7	19	0.9
COc1ccc(CCC(=O)NCCc2cn3c(C)csc3n2)cc1	2	53*	0.5	7	-2	1
CCS(=O)(=O)c1ccc(O)c(N2C(=O)C3C4C=CC(C4)C3C2=O)c1 (centres undefined)	-4	-3	1	7	3	1
CC(=O)OC1CCC(OC(C)=O)c2c1n([O-])c(C)c(C)[n+]2=O (centres undefined)	-2	8	0.9	18	-3	1
COc1ccc(-c2nc(CSCC(=O)N3CCN(c4cccc(C)c4)C(C)C3)c(C)o2)cc1OC (centres undefined)	37	73*	0.3	21	-9	0.6
CSc1ccccc1C(=O)Nc1ccc(C)c(C)c1	-40	25	0.8	11	-9	1.4
CCCc1n[nH]c2c1/C(=N\O)CCC2	-4	4	1	-5	4	1
CCCCNC(=O)Nc1ccc(Br)cn1	52*	82*	0.2	11	0	0.5
Cc1ccc(S(=O)(=O)Cc2nc3ccccc3c(=O)[nH]2)cc1	24	85*	0.2	2	4	0.8
Cc1ccccc1-c1nnc(SCC(=O)NC2CCCCC2)o1	x	x	x	3	-3	x
